According to PubChem BioAssay (Tox21):
Several values for one entry are separate records, joined by “and”; a condition that tells them apart may be missing. Equal entries are not always repeated. Results filed as inconclusive are left out. A call without a number means that no potency is given here. Some structures have more than one record in an assay (separate samples or runs), and their calls can disagree. Activity calls are given as the source filed them. Unless noted, calls come from the whole dose curve; as a rule, active = well fitted curve in the direction sought with a large enough effect in the repeat runs; inconclusive = weak or mixed curves; inactive = no such curve, though single readings can be large; an effect the other way counts as inactive or inconclusive.

Tests used:
[1] = qHTS assay to identify small molecule antagonists of the glucocorticoid receptor (GR) signaling pathway - cell viability counter screen (AID 720693); note: nearly all actives have a fitted effect of over 55% in size; note: potency is the fitted concentration of half-maximal effect
[2] = qHTS assay for identifying genotoxic compounds that show differential cytotoxicity against isogenic chicken DT40 cell lines with known DNA damage response pathways - wild type cell line (AID 743012); note: nearly all actives have a fitted effect of over 60% in size; note: potency is the fitted concentration of half-maximal effect
Method in brief: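 Cytotoxicity in repair-proficient parental chicken DT40 cells serves as the comparator for Rad54/Ku70- and Rev3-deficient lines. Cells were exposed to compounds for 40 h at 37 C/5% CO2, and ATP-based luminescence (CellTiter-Glo) measured viability.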

[3] = qHTS assay for identifying genotoxic compounds that show differential cytotoxicity against isogenic chicken DT40 cell lines with known DNA damage response pathways - Rev3 mutant cell line (AID 743014); note: nearly all actives have a fitted effect of over 55% in size; note: potency is the fitted concentration of half-maximal effect
[4] = qHTS assay to identify small molecule antagonists of the androgen receptor (AR) signaling pathway - cell viability counter screen (AID 743033; note: nearly all actives have a fitted effect of over 45% in size; note: potency is the fitted concentration of half-maximal effect)
[5] = qHTS assay to identify small molecule antagonists of the androgen receptor (AR) signaling pathway using the MDA cell line - cell viability counter screen (AID 743041; note: nearly all actives have a fitted effect of over 45% in size; note: potency is the fitted concentration of half-maximal effect)
Method in brief: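 Viability read by CellTiter-Fluor fluorescence in the same wells as the antagonist screen, added after 15.5 h of a 16 h, 37C exposure. Human breast carcinoma MDA-kb2 AR-luc cells, compounds co-dosed with agonist R1881.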

[6] = qHTS assay to identify small molecule antagonists of the thyroid receptor (TR) signaling pathway - cell viability counter screen (AID 743064); note: nearly all actives have a fitted effect of over 50% in size; note: potency is the fitted concentration of half-maximal effect
Method in brief: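 Plate GH3.TRE-Luc cells; incubate 4 h at 37 °C; add compound, then T3 to 1 nM final; incubate 23.5 h; add CellTiter-Fluor; incubate 30 min at 37 °C, 5% CO2; read fluorescence.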

[7] = qHTS assay for identifying genotoxic compounds that show differential cytotoxicity against isogenic chicken DT40 cell lines with known DNA damage response pathways - Rad54/Ku70 mutant cell line (AID 743015); note: nearly all actives have a fitted effect of over 60% in size; note: potency is the fitted concentration of half-maximal effect
[8] = target: Androgen receptor (Homo sapiens) (UniProt P10275); experiment: qHTS assay to identify small molecule agonists of the androgen receptor (AR) signaling pathway (AID 743036; active = well fitted activation curve with a large enough effect in the signal ratio in the repeat runs, with a control signal flat, not every such curve was filed as active; the % refers to the signal ratio; note: potency is the fitted concentration of half-maximal effect)
Androgen receptor (Homo sapiens), sequence (P10275 whole entry, looked up): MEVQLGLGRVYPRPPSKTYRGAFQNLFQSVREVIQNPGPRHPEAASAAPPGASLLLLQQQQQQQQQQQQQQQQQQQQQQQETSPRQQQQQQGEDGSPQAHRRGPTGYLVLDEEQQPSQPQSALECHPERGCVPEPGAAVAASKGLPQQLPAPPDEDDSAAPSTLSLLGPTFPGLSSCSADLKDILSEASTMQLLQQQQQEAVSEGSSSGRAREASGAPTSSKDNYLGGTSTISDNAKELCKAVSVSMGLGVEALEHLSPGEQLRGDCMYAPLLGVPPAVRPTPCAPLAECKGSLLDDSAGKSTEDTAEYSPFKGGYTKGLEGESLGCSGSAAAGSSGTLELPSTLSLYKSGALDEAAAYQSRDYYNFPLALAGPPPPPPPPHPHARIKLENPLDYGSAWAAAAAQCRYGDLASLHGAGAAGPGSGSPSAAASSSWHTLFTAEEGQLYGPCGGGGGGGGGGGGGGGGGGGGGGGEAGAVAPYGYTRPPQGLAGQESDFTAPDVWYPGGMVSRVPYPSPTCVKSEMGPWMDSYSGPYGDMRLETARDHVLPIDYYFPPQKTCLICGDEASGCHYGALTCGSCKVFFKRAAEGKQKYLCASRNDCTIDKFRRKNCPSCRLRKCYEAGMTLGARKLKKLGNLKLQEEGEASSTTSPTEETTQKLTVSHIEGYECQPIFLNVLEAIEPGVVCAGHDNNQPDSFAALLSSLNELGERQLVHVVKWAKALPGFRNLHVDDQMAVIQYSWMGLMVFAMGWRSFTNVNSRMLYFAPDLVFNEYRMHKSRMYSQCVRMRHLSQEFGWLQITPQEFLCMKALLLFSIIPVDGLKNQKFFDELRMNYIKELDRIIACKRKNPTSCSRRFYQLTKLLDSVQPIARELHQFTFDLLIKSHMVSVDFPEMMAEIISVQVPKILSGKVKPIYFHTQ
Method in brief: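 Reporter line: GeneBLAzer AR-UAS-bla-GripTite (HEK293). Steps: plate cells, 4 h rest, add compounds, 16 h at 37C, add LiveBLAzer B/G substrate, 2 h at RT, read fluorescence.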

[9] = target: Androgen receptor (Homo sapiens) (UniProt P10275); experiment: qHTS assay to identify small molecule agonists of the androgen receptor (AR) signaling pathway using the MDA cell line (AID 743040; note: nearly all actives have a fitted effect of over 20% in size)
Method in brief: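 Luciferase agonist assay: 16 h compound exposure at 37C without CO2 in MDA-kb2 AR-luc cells, whose MMTV promoter responds to both AR and GR. Luminescence measured after 30 min room-temperature incubation with ONE-Glo.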

[10] = target: Androgen receptor (Homo sapiens) (UniProt P10275); experiment: qHTS assay to identify small molecule antagonists of the androgen receptor (AR) signaling pathway using the MDA cell line (AID 743042; note: nearly all actives have a fitted effect of over 55% in size)
Method in brief: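 Antagonist mode: compounds plus R1881 agonist added to MDA-kb2 AR-luc cells, incubated 16 h at 37C. Luciferase reporter luminescence quantified, with multiplexed CellTiter-Fluor readout for cell viability.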

Compound | Potency [1] | Potency [2] | Potency [3] | Potency [4] | Potency [5] | Potency [6] | Potency [7] | Potency [8] | outcome [9] | Potency [10]
CCCCCCCCCCCCCC[N+](C)(C)C | 13.4 µM (active) and 29.9 µM (active) and 13.8 µM (active) | 237 nM (active) and 527 nM (active) and 217 nM (active) | 298 nM (active) and 469 nM (active) and 193 nM (active) | 15.1 µM (active) and 21.8 µM (active) | 18.8 µM (active) and 41.8 µM (active) | 4.22 µM (active) and 11.8 µM (active) and 8.63 µM (active) |  |  |  | 
CCCC(=O)OC(C)(C)Cc1ccccc1 | inactive | inactive | inactive | inactive | inactive | inactive |  |  |  | 
C/C=C/C=C/COC(=O)C(C)C | inactive | 13.7 µM (active) | 13.7 µM (active) | inactive | inactive |  |  |  |  | 
O=C(O)c1ccc2cc(C(=O)O)ccc2c1 | inactive | inactive |  | inactive | inactive |  | inactive |  |  | 
CC(C)NC[C@@H](O)COc1ccc(CC(N)=O)cc1 | inactive | inactive | inactive |  |  | inactive |  |  |  | 
CCCCCCCC/C=C\CCCCCCCCN | inactive | inactive | inactive | inactive | inactive | inactive |  |  |  | 
O=c1[nH]c(=O)n([C@H]2C[C@H](O)[C@@H](CO)O2)cc1F | inactive | 0.0053 µM (active) | 0.0038 µM (active) | inactive | inactive |  |  |  |  | 
Nc1nc2c(ncn2COCCO)c(=O)[nH]1 | inactive | 2.54 µM (active) |  | inactive | inactive |  | 4.52 µM (active) |  |  | 
O=S(=O)(O)c1ccc(N=Nc2c(O)ccc3ccccc23)cc1 | inactive | 61.1 µM (active) | 30.6 µM (active) |  | 27.3 µM (active) |  |  |  |  | 
COc1ccc(NC(=O)CC(C)=O)cc1 | inactive | inactive | inactive | inactive | inactive | inactive |  |  |  | 
CC(C)(C)c1ccc(C(O)CCCN2CCC(C(O)(c3ccccc3)c3ccccc3)CC2)cc1 (centres undefined) | inactive | 4.22 µM (active) and 3.76 µM (active) | inactive and 9.44 µM (active) | inactive | inactive |  |  |  |  | 
CCn1c2ccccc2c2cc([N+](=O)[O-])ccc21 | inactive | 48.6 µM (active) |  | inactive | inactive |  | 54.5 µM (active) |  |  | 
O=c1oc2cc(O)ccc2c2oc3cc(O)ccc3c12 | inactive | inactive | inactive | inactive | inactive | inactive |  |  |  | 
O=C1NC(=O)[C@@H]2CC=CC[C@H]12 | inactive | 61.1 µM (active) | 48.6 µM (active) | inactive | inactive | inactive |  |  |  | 
CCCCC(CC)COC(=O)CCCCC(=O)OCc1ccccc1 (centres undefined) | inactive | inactive | inactive | inactive | inactive | inactive |  |  |  | 
CCOC(=O)c1ccc(C2CCC(NC[C@H](O)COc3ccc(O)c(NS(C)(=O)=O)c3)CC2)cc1 (some centres undefined) | inactive | 0.356 µM (active) | 0.1 µM (active) | 45.2 µM (active) | inactive | 39.9 µM (active) |  |  |  | 
CCc1cccc(CC)c1NC(=O)CN(CC(=O)O)CC(=O)O | inactive | inactive |  | inactive | inactive |  | inactive |  |  | 
O=C1CCCCCCCCCCCCCCCO1 | inactive | inactive |  | inactive | inactive |  | inactive |  |  | 
CC(=O)c1ccc(C(C)=O)cc1 | inactive | inactive |  | inactive | inactive | inactive | inactive | inactive | inactive | inactive

Compound | Potency [1] | Potency [2] | Potency [3] | Potency [4] | Potency [5] | Potency [6] | Potency [7] | Potency [8] | outcome [9] | Potency [10]
CC(C)OC(=O)C(O)(CC(=O)O)CC(=O)O | inactive | inactive |  | inactive |  |  | inactive | inactive | inactive | inactive
Cc1ccc(C(=O)O)cc1 | inactive | inactive | inactive | inactive | inactive | inactive |  |  |  | 
c1ccsc1 | inactive | inactive |  | inactive |  | inactive | inactive | 5.9 µM (active) |  | inactive
O=C(O)c1cc(N=Nc2ccc([N+](=O)[O-])cc2)ccc1O | 21.5 µM (active) | inactive | inactive | inactive | 47.7 µM (active) |  |  |  |  | 
CCCC(=O)OCCc1ccccc1 | inactive | inactive | inactive | inactive |  | inactive |  |  |  | 
Clc1ccnc(Cl)n1 | inactive | inactive |  | inactive | inactive |  | inactive |  |  | 
CC(C(=O)O)c1ccc2c(c1)[nH]c1ccc(Cl)cc12 (centres undefined) | inactive | inactive | inactive | inactive | inactive | inactive |  |  |  | 
CCCCCCCCCCCCCC[N+](C)(C)Cc1ccccc1 | 21.3 µM (active) and 24.9 µM (active) | 473 nM (active) and 621 nM (active) | 750 nM (active) and 493 nM (active) | 23.9 µM (active) and 7.03 µM (active) | 49.3 µM (active) | 11.9 µM (active) and 13.9 µM (active) |  |  |  | 
Cc1c(C)c2c(c(C)c1O)CC[C@@](C)(CCC[C@H](C)CCC[C@H](C)CCCC(C)C)O2 | inactive |  | inactive | inactive | inactive | inactive | inactive |  |  | 
CCCCCCCCCCOC(=O)c1ccccc1C(=O)OCCCCCCCC | inactive |  | inactive | inactive | inactive |  | inactive | inactive | inactive | inactive
C#C[C@]1(OC(C)=O)CC[C@H]2[C@@H]3CCC4=C/C(=N/O)CC[C@@H]4[C@H]3CC[C@@]21CC | 21.3 µM (active) |  | 13.3 µM (active) | inactive | inactive |  | 10.6 µM (active) |  |  | 
ClCCl | inactive |  | inactive | inactive | inactive | inactive | inactive | inactive | inactive | inactive
CC(=O)Oc1cc2c(s1)CCN(C(C(=O)C1CC1)c1ccccc1F)C2 (centres undefined) | inactive | inactive |  | inactive | inactive | inactive | inactive |  |  | 
C=Cc1cccc(C)c1 | inactive | inactive |  | inactive |  | inactive | inactive |  |  | 
CN1CCCCC1CCN1c2ccccc2Sc2ccc(S(C)=O)cc21 (centres undefined) | inactive |  | 29.8 µM (active) | inactive | inactive | inactive and 13.3 µM (active) | 29.8 µM (active) |  |  | 
CCCCOC(=O)CO | inactive | inactive |  | inactive |  | inactive |  |  |  | 
CCOc1ccc2ccccc2c1C(=O)N[C@@H]1C(=O)N2[C@@H]1SC(C)(C)[C@@H]2C(=O)O | inactive | inactive |  |  | inactive | inactive | inactive |  | inactive | inactive
COc1ccc2cc1Oc1ccc(cc1)C[C@H]1c3c(cc4c(c3Oc3cc5c(cc3OC)CCN(C)[C@@H]5C2)OCO4)CCN1C | inactive | 7.5 µM (active) |  |  |  |  | 8.41 µM (active) |  | inactive | inactive
CC(C)CCCCCOC(=O)CCS | inactive | inactive |  | inactive | inactive | inactive | inactive |  |  | 
